Here are results for 14 compounds from PubChem BioAssay (NCI).

Molecules are shown by their SMILES. About 79,000 compounds went through this panel and 15% of them were active in at least one assay; those are over-represented in the sample as a whole. Values without a mark were called inactive. Activity calls are given as the source filed them. Cut-off read from the data, not from the text of the source: active = growth inhibition above about 70%; inactive = the rest.

A short description of the assay: NCI Yeast Anticancer Drug Screen. Data for the mec2-1 strain (AID 157). Particulars: S. cerevisiae mec2-1 strain, stronger effect = higher value. On the procedure: Growth inhibition of yeast strains with defined genetic alterations is measured as a screen for potential anti-cancer activity. Selected strains with alterations in DNA damage repair or cell cycle control were exposed to compounds and growth inhibition was measured relative to vehicle treated controls. The strain used in this assay is mec2-1

The mark [1] stands for this setting: at 5.0 µM (retest, dose inferred, filed as 0.5).
Where [2] appears, read: at 50.0 µM (retest, dose inferred, filed as 5.0).

In the case of `C=C1C(=O)OC2/C=C(\C(=O)O)CC/C=C(\C)CC(OC(=O)/C=C(\C)CC)C12` (configuration not stated), the growth inhibition by setting is: under setting [1], -5%; under setting [2], 79% (active); (at 50.0 µM) 68.2%.
As for `COC(=O)C(C#N)C(c1ccccc1)c1c[nH]c2ccccc12` (configuration not stated), the growth inhibition is, setting by setting: under setting [1], -4%; under setting [2], 59%; (at 50.0 µM) 16.3%.
The like results for `CC1N(O)C(c2ccccc2)C(c2ccccc2)=[N+]1[O-]` (configuration not stated) were, in that order, 11%, 14% and -26.9%.
The like results for `c1ccc2c(c1)-c1cccc3cncc-2c13` were, in that order, 52%, 53% and 92.6% (active).
The like results for `c1ccc2c(c1)Sc1nccc3ccnc-2c13` were, in that order, 28%, 93% (active) and 79.3% (active).
With `COC(=O)C1C(c2ccccc2)=N[C@@H](c2ccccc2)[C@H]1C(=O)OC` (some centres not stated), the growth inhibition was 3% under setting [1], -2% under setting [2] and -2.15% (at 50.0 µM).
The like results for `Cc1cc(O)c(C(=O)/C=C/c2cccnc2)c(=O)[nH]1` were, in that order, -3%, 76% (active) and 33.7%.
For `Cc1cnc2cccc(Cl)c2c1Cl` the same measures were 17%, 11% and 28.4%.
The like results for `COc1ccc(C2=Nc3cc(C)c(C)cc3NC(c3ccccc3)C2)cc1` (configuration not stated) were, in that order, 7%, 7% and 69.8%.
As for `O=C1c2ccccc2-c2nc3ncccc3cc21`, the growth inhibition is 6% under setting [1], 83% (active) under setting [2] and 56.1% (at 50.0 µM).
In the case of `Oc1ccc(C2CCc3ccccc32)cc1` (configuration not stated), the growth inhibition by setting is: under setting [1], -36%; under setting [2], 98% (active); (at 50.0 µM) 99.8% (active).
For `O=c1oc(-c2ccccc2)nc2ccccc12` the same measures were 4%, 17% and 31.2%.
For `CC(C)CCN1CCC2(CCCCC2)CC1` the same measures were 5%, -6% and 24.1%.
For the compound `CN1CCN(CC(=O)c2c(-c3ccccc3)[nH]c3ccccc23)CC1`, the growth inhibition is 56% under setting [1], 1% under setting [2] and 15.8% (at 50.0 µM).
